Experimental findings from PubChem BioAssay (Tox21) are described below.

Values without a mark were called inactive. Records with an inconclusive call do not appear. The source made the active and inactive calls. Calls come from the whole dose curve; as a rule, active = well fitted curve in the direction sought with a large enough effect in the repeat runs; inconclusive = weak or mixed curves; inactive = no such curve, though single readings can be large; an effect the other way counts as inactive or inconclusive.

Assay [1] in a line: Caspase-3/7 induction in HepG2 cells by small molecules, qHTS assay (AID 1346978). Note: nearly all actives have a fitted effect of over 15% in size. Put shortly:
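Caspase-3/7 induction was measured by Caspase-Glo 3/7 luminescence (30 min, room temperature) after a 17 hr compound exposure of wild-type HepG2 cells seeded at 2,000 per well and pre-incubated 5 hr.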

A short description of assay [2]: Caspase-3/7 induction in CHO-K1 cells by small molecules, qHTS cell viability counter screen (AID 1346979). Note: nearly all actives have a fitted effect of over 35% in size. Note: potency is the fitted concentration of half-maximal effect. In a few lines: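 Multiplexed with Caspase-Glo 3/7 in CHO-K1 cells, this counter screen added CellTiter-Fluor after 16hr of compound exposure and recorded fluorescence 1hr later.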
The nature of assay [3]: Caspase-3/7 induction in CHO-K1 cells by small molecules, qHTS assay (AID 1346980). Note: nearly all actives have a fitted effect of over 15% in size. In a few lines:
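Luminescent Caspase-Glo 3/7 read (30min, room temperature) quantified apoptosis induction. Cells were wild-type CHO-K1, treated with compound for 17hr at 37 C and 5% CO2.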

Assay [4] in a line: Caspase-3/7 induction in HepG2 cells by small molecules, qHTS cell viability counter screen (AID 1346981). Note: nearly all actives have a fitted effect of over 30% in size. Note: potency is the fitted concentration of half-maximal effect. Put shortly:
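Treatment of HepG2 cells with DMSO-delivered compounds ran 16 hr at 37 C following a 5-hr pre-incubation of 2,000 cells/well. CellTiter-Fluor fluorescence, read after 1 hr, served as the viability measure in a qHTS format.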

In assay [5] the target is Nuclear receptor subfamily 1 group I member 2 (Homo sapiens) (UniProt O75469). The assay is described as follows: Human pregnane X receptor (PXR) small molecule agonists, qHTS assay (AID 1346982). Note: nearly all actives have a fitted effect of over 35% in size. Note: potency is the fitted concentration of half-maximal effect. In a few lines:
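Stable HepG2 line reporting PXR-mediated CYP3A4 expression via luciferase. Treatment: 24 hr with compounds in DMSO at 37 C. Detection: ONE-Glo luminescence.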

Assay [6] can be described thus: Human pregnane X receptor (PXR) small molecule agonists, qHTS cell viability counter screen (AID 1346977). Note: nearly all actives have a fitted effect of over 50% in size. Note: potency is the fitted concentration of half-maximal effect. Put shortly:
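After a 5hr pre-incubation, PXR-Luc HepG2 cells received compounds plus positive control in DMSO and were kept 24hr at 37C. Cell viability was quantified by fluorescence from CellTiter-Fluor added for the final hour.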

Assay [7] addresses Nuclear receptor subfamily 1 group I member 2 (Rattus norvegicus) (UniProt Q9R1A7). The experiment in a line: Rat pregnane X receptor (rPXR) activation by small molecules, qHTS assay (AID 1346983). Note: nearly all actives have a fitted effect of over 20% in size. Note: potency is the fitted concentration of half-maximal effect. To be noted: rPXR luciferase reporter cells, One-Glo luminescence, 24 h; max activation: stronger effect = higher value. In a few lines: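 Luminescent readout (One-Glo luciferase, 30 min room temperature) followed 24 hr compound treatment at 37 C of rPXR cells plated 2,000 per well and preincubated 5hr; qHTS format with compounds delivered in DMSO.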

Assay [8] concerns the target Cytochrome P450 2D6 (Homo sapiens) (UniProt P10635). The assay is described as follows: Cytochrome P450 Family 2 Subfamily D Member 6 (CYP2D6) small molecule antagonists: luciferase reporter qHTS assay (AID 1671196). Note: nearly all actives have a fitted effect of over 50% in size. Note: potency is the fitted concentration of half-maximal effect. In a few lines:
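Chemicals tested for interference with CYP2D6 activity; proluciferin substrate, NADPH regeneration, 1 h at room temperature, luminescent detection.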

Assay [9] addresses Nuclear receptor subfamily 1 group I member 2 (Homo sapiens) (UniProt O75469). The assay is described as follows: CYP3A4 induction through human pregnane X receptor (PXR) by small molecules, qHTS assay (AID 1346984). Note: nearly all actives have a fitted effect of over 40% in size. Note: potency is the fitted concentration of half-maximal effect. In a few lines:
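After 24 h at 37C with compound, DPX-2 cells (HepG2, co-transfected PXR response element and CYP3A4 promoter-luciferase) got 3uM final P450-Glo Luciferin-IPA for 3 h; One-Glo luminescence followed.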

The target is the same in assay [10]. The assay is described as follows: Human pregnane X receptor (PXR) activation by small molecules, qHTS assay (AID 1346985). Note: nearly all actives have a fitted effect of over 40% in size. Note: potency is the fitted concentration of half-maximal effect. In a few lines: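 DPX-2 cells (HepG2 co-transfected with a PXR response element and a CYP3A4-promoter luciferase construct) were seeded at 2,000 per well, rested 5 hr at 37C, then exposed to DMSO-dissolved compounds for 24 hr. Activation was read as luciferase luminescence.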
% is set by controls: 0 for no effect and ±100 for the full control effect.

Cytochrome P450 2D6 (Homo sapiens), sequence (P10635 whole entry, looked up): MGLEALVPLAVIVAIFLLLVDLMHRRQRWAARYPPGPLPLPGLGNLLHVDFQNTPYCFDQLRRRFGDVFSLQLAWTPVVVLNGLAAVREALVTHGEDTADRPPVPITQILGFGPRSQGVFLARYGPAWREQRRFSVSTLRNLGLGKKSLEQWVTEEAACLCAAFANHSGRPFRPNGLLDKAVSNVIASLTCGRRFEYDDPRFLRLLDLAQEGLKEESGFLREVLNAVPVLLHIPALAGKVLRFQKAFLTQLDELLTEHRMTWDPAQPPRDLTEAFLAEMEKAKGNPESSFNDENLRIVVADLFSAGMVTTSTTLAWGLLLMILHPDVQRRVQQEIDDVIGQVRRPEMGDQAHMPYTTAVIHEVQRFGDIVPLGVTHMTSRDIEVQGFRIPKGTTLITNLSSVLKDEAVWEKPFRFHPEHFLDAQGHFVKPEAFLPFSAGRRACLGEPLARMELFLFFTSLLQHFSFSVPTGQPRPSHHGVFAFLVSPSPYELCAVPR
Nuclear receptor subfamily 1 group I member 2 (Homo sapiens), sequence (O75469 whole entry, looked up): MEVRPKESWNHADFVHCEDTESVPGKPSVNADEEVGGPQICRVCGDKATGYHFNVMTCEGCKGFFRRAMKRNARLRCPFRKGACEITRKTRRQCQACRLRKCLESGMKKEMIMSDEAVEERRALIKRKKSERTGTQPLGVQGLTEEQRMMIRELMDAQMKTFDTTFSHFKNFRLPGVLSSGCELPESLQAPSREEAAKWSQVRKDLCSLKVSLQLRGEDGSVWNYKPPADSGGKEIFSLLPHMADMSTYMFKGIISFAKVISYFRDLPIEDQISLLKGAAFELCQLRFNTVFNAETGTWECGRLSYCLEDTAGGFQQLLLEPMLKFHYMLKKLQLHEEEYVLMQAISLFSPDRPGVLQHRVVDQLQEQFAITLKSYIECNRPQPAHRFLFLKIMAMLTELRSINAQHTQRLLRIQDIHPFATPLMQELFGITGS
Nuclear receptor subfamily 1 group I member 2 (Rattus norvegicus), sequence (Q9R1A7 whole entry, looked up): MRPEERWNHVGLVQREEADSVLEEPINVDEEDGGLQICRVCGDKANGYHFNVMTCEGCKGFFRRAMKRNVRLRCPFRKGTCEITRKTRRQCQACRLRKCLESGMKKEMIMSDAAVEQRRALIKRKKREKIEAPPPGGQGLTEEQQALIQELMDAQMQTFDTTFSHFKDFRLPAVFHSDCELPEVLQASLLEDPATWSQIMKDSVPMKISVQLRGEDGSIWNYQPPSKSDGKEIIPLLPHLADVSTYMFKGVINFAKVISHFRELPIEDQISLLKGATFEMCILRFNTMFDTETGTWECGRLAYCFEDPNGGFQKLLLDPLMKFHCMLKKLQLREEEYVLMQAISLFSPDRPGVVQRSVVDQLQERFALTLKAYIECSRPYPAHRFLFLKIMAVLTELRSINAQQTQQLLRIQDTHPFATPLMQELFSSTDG

In the case of `CCCCCCCCCCCCN1CCCCCC1=O`, the Potency result in assay [1], in assay [2], in assay [3] and in assay [4] was “inactive” throughout. The Potency in [5] is 21.7 µM (active).

For the compound `C[C@H](CCC(=O)O)[C@H]1CC[C@H]2[C@@H]3CC[C@@H]4C[C@H](O)CC[C@]4(C)[C@H]3C[C@H](O)[C@]12C`, the Potency entry in assay [6], in [1] and in [3] was “inactive” throughout. In addition, the Potency in [4] was 54.6 µM (active).

As to `COc1cc2nc(N3CCN(C(=O)C4COc5ccccc5O4)CC3)nc(N)c2cc1OC` (stereo not drawn), the Potency in assay [6] is 26.6 µM (active). The Potency entry in assay [1], in assay [3] and in assay [8] was “inactive” throughout. In addition, in [7], the max activation is -0.947%.

Consider `CCCCCCCCCCCCCCCCOS(=O)(=O)O`, for which the Potency result in assay [6], in assay [1], in assay [3], in assay [4] and in assay [5] was “inactive” throughout.

As for `CCOC(=O)COC(=O)c1cc(Oc2ccc(C(F)(F)F)cc2Cl)ccc1[N+](=O)[O-]`, the Potency result in assay [6], in assay [1], in assay [3] and in assay [4] was “inactive” each time. Also, the Potency was 30.6 µM (active) in [5] and 15.9 µM (active) in assay [8].

In the case of `CCCCCCCCCc1ccc(OCCOCCO)cc1`, the Potency was 5.74 µM (active) in assay [6]; 18.1 µM (active) in [2]; 20.4 µM (active) in assay [4]; 6.44 µM (active) in assay [5]; 23.6 µM (active) in assay [8]. In addition, the Potency entry in [3], in assay [9] and in assay [10] was “inactive” each time.

With `O=C(c1ccc(F)cc1)C1CCN(CCn2c(=S)[nH]c3ccccc3c2=O)CC1`, the Potency entry in [6], in [1], in [3] and in assay [4] was “inactive” throughout. The results for the Potency in assay [5] and in assay [8] were 10.6 µM (active) and 4.36 µM (active), respectively.

On to `CNCCCCOc1ccccc1Cc1ccccc1`, for which the Potency in [6] is 26.6 µM (active). In addition, the Potency entry in [3], in assay [4], in [5] and in [10] was “inactive” throughout.

As to `O=C1[C@H]2CCCC[C@H]2C(=O)N1CCCCN1CCN(c2nsc3ccccc23)CC1`, the Potency entry in assay [1], in [3] and in assay [4] was “inactive” each time. In addition, the results for the Potency in assay [5] and in assay [10] were 5.31 µM (active) and 12.6 µM (active), respectively.

Turning to `O=C(Nc1ccccc1)c1ccccc1O`, the Potency result in assay [1] and in assay [3] was “inactive” each time. Further, the Potency in assay [5] was 6.86 µM (active); in assay [8], 35.6 µM (active).

Turning to `C#Cc1cccc(Nc2ncnc3cc(OCCOC)c(OCCOC)cc23)c1`, the Potency entry in [1], in assay [3], in assay [9] and in [8] was “inactive” in each case. Further, the Potency in [2] was 6.68 µM (active); in assay [5], 7.5 µM (active).

Take `CC(C)OC(=O)C(C)N(C(=O)c1ccccc1)c1ccc(F)c(Cl)c1` (stereo not drawn): the Potency result in assay [1] and in [3] was “inactive” throughout. Further, in [5], the Potency is 2.73 µM (active).

For the compound `CC(C)C[C@H]1C(=O)N2CCC[C@H]2[C@]2(O)O[C@](NC(=O)[C@@H]3C=C4c5cccc6[nH]c(Br)c(c56)C[C@H]4N(C)C3)(C(C)C)C(=O)N12`, the Potency entry in [1], in [3], in assay [9] and in assay [8] was “inactive” in each case. In addition, the Potency in [4] was 16.4 µM (active). For the same compound, the max activation in [7] was 0.513%.

In the case of `C#C[C@]1(O)CC[C@H]2[C@@H]3CCc4cc(OC5CCCC5)ccc4[C@H]3CC[C@@]21C`, the Potency result in [1], in assay [3], in assay [4] and in assay [8] was “inactive” in each case. Also, the Potency in assay [2] is 29.8 µM (active).

Turning to `CN(C)c1ccc(C(c2ccccc2)c2ccc(N(C)C)cc2)cc1`, the Potency result in [1] and in [3] was “inactive” in each case. Moreover, the results for the Potency in assay [2], in assay [5] and in assay [8] were 1.09 µM (active), 21.7 µM (active) and 31.7 µM (active), respectively.

Take `CN(C)CCOC(c1ccccc1)c1ccc(Br)cc1` (stereo not drawn): the Potency result in [1], in assay [2], in assay [3] and in [5] was “inactive” throughout. For the same compound, the Potency in assay [8] was 1.55 µM (active).

`CCN(CC)CCOC(=O)C(c1ccccc1)C1CCCCC1` (stereo not drawn): the Potency result in assay [1], in assay [3] and in [9] was “inactive” in each case. Besides, the Potency is 13.3 µM (active) in assay [5], 25.1 µM (active) in [10] and 1.1 µM (active) in [8].

For the compound `COc1cc2c(cc1OC)C(C(C(=O)N(CCc1ccc(OC)c(OC)c1OC)CCc1ccc(OC)c(OC)c1OC)c1ccccc1)=NCC2` (stereo not drawn), the Potency result in assay [1], in [3] and in assay [9] was “inactive” in each case. Further, the Potency in assay [2] was 26.6 µM (active); in [4], 26.6 µM (active); in [5], 2.66 µM (active); in assay [7], 2.51 µM (active); in assay [10], 7.94 µM (active); in assay [8], 5.49 µM (active).

As for `CC(=O)c1ccc2c(c1)N(CCCN(C)C)c1ccccc1S2`, the Potency entry in assay [1], in [3], in assay [5], in [9] and in assay [10] was “inactive” each time. For the same compound, the Potency in [8] was 1.95 µM (active).

For `OC(C#CCN1CCCC1)(c1ccccc1)c1ccccc1`, the Potency entry in assay [1], in assay [2], in [3] and in assay [4] was “inactive” in each case. Moreover, the Potency was 23.7 µM (active) in assay [5], 15.8 µM (active) in assay [9] and 11 µM (active) in [8]. In addition, the max activation in assay [7] was 1.06%.

In the case of `Clc1ccc(Cn2c(CN3CCCC3)nc3ccccc32)cc1`, the Potency entry in assay [1], in [3] and in assay [4] was “inactive” each time.

For `c1ccc(C(O[C@H]2CCCN(CCc3ccc4c(c3)OCO4)C2)c2ccccc2)cc1`, the Potency entry in [1], in assay [2] and in assay [3] was “inactive” each time. For the same compound, the Potency in assay [8] is 2.45 µM (active).

On to `CCCCCCCC#N`, for which the Potency result in [2], in assay [3], in assay [4] and in [8] was “inactive” in each case.

For `Cc1oc(-c2ccccc2)nc1CCOc1cccc2c1ccn2CCC(=O)O`, the Potency entry in assay [1], in assay [3], in assay [5] and in assay [8] was “inactive” throughout. In addition, the Potency in assay [2] and in [4] was 34.4 µM (active) throughout.

Regarding `CCCCCCOC(=O)NC(=N)c1ccc(NCc2nc3cc(C(=O)N(CCC(=O)OCC)c4ccccn4)ccc3n2C)cc1`, the Potency result in [1] and in assay [3] was “inactive” each time. Also, the results for the Potency in assay [2] and in assay [5] were 29.8 µM (active) and 11.9 µM (active), respectively.

For the compound `CN(C)CCN(Cc1ccc(Cl)cc1)c1ccccn1`, the Potency entry in assay [1], in [3] and in assay [4] was “inactive” in each case. In addition, the Potency in assay [8] was 0.275 µM (active).

`C=C1C(=C/C=C2\CCC[C@]3(C)[C@@H]([C@H](C)/C=C/[C@@H](O)C4CC4)CC[C@@H]23)C[C@@H](O)C[C@@H]1O`: the Potency entry in assay [1], in assay [3], in assay [9] and in [10] was “inactive” throughout. In addition, the Potency in [2] is 18.8 µM (active); in [5], 16.8 µM (active).

Turning to `CN1C[C@H]2c3ccccc3Oc3ccc(Cl)cc3[C@@H]2C1`, the Potency entry in assay [1], in assay [2], in [3], in assay [4] and in assay [5] was “inactive” each time. The Potency in assay [8] was 0.11 µM (active).

As for `CN(C)C(=O)NC1(c2ccccc2)CCN(CC[C@@]2(c3ccc(F)c(F)c3)CN(C(=O)c3ccccc3)CCO2)CC1`, the Potency result in assay [1] and in assay [3] was “inactive” throughout. The Potency in assay [5] was 8.02 µM (active); in assay [8], 26.2 µM (active).

On to `O=C(Cl)c1cc(C(=O)Cl)cc(C(=O)Cl)c1`, for which the Potency result in [1], in [3] and in [4] was “inactive” throughout. In assay [5], the Potency is 54.5 µM (active).

Regarding `CCc1cc(C2=C(C(=O)O)N(c3ccccc3C(F)(F)F)S(=O)(=O)c3ccccc32)cc2c1OCO2`, the Potency entry in assay [1], in [3], in assay [5] and in assay [8] was “inactive” throughout. Moreover, the Potency in assay [2] was 30.3 µM (active); in [4], 15.2 µM (active).
